Screening results deposited in PubChem by National Center for Advancing Translational Sciences (NCATS).
Sampled rows, rich in hits. Any-hit rate of the full collection: about 19%.
TDP1 cell CPT: qHTS for Inhibitors of human tyrosyl-DNA phosphodiesterase 1 (TDP1): qHTS in cells in presence of CPT; chicken DT40 Tdp1-/-;hTDP1 cells + 20 nM CPT, ATP luminescence, 48 h; Potency, µM (doses to about 46.2 µM), most hits filed as inhibitors; actives 12% (n = 420,000); AID 686979, 2013; note: nearly all actives have a fitted effect of over 55% in size
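Cell growth measured by CellTiter-Glo luminescence after a minimum 48 h, 37 C compound exposure with 20 nM CPT in Tdp1-knockout DT40 cells stably expressing hTDP1, seeded 400/well; qHTS titration format.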
HT1080 IDH1KD tx: qHTS for induction of synthetic lethality in tumor cells producing 2HG: qHTS for the HT-1080-IDH1KD cell line | HT-1080 IDH1 knockdown viability, ATP luminescence, 48 h | Potency, µM (titrated, usually from 46.1 µM), hits mostly cytotoxic | actives 2% (n = 360,000) | AID 686971, 2013
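IDH1KD HT-1080 cells, 750/well, RPMI + 5% FBS; compound pinned after 2 h settling; 48 h, 37 °C; CellTiter-Glo luminescence; % activity normalised to DMSO and no-cell wells; curves fitted, classed by r2 and efficacy.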
KB-3-1 cytotox: qHTS assay for MDR1-selective chemotherapeutics: Primary screen using the parental adenocarcinoma cell KB-3-1 | KB-3-1 viability, CellTiter-Glo ATP luminescence, 72 h | Potency, µM (highest dose often 46.1 µM), actives largely listed as cytotoxic | actives 1.4% (n = 400,000) | AID 1347075, 2019; note: nearly all actives have a fitted effect of over 60% in size
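Parental KB-3-1 adenocarcinoma cells in phenol-red-free DMEM with 10% FBS were pin-treated with compounds at several concentrations, incubated 72 h at 37 °C, and viability read by CellTiter-Glo luminescence; concentration-effect curves were fitted after normalization.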
DT40 TDP1 no CPT: qHTS for Inhibitors of human tyrosyl-DNA phosphodiesterase 1 (TDP1): qHTS in cells in absence of CPT. DT40 Tdp1-/- hTDP1 cells, no CPT, ATP luminescence, 48 h. Potency, µM (doses to about 46.2 µM), most hits filed as inhibitors. actives 15% (n = 420,000). AID 686978, 2013; note: nearly all actives have a fitted effect of over 55% in size
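Growth of hTDP1-complemented DT40 Tdp1-knockout cells is measured by ATP luminescence after at least 48 hr compound exposure at 37 °C, with DMSO substituting for the 20 nM CPT used in the parallel screen.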
HT1080NT lethal: qHTS for induction of synthetic lethality in tumor cells producing 2HG: qHTS for the HT-1080-NT fibrosarcoma cell line | actives 1.6% (n = 360,000) | Potency, µM (highest dose often 46.1 µM), usual class: cytotoxic | AID 686970, 2013 | HT-1080-NT fibrosarcoma viability, CellTiter-Glo ATP luminescence, 48 h;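 note: NT is the 2HG producing partner of a matched IDH1 knockdown line; nearly all actives have a fitted effect of over 55% in size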
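Viability of the 2HG-overproducing fibrosarcoma line after 48 hours of compound exposure at 37 degrees C was determined by luminescence with CellTiter-Glo, and concentration-effect curves were then fitted and categorized.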
KB-V1 cytotox: qHTS assay for MDR1-selective chemotherapeutics: Primary screen using the drug-selected MDR subline cells KB-V1. KB-V1 MDR cells viability, CellTiter-Glo, 72 h. Potency, µM (doses to about 46.1 µM), usual class: cytotoxic. actives 3.4% (n = 400,000); note: nearly all actives have a fitted effect of over 60% in size
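Potencies derive from concentration-effect curves fitted to normalized luminescence (CellTiter-Glo) of KB-V1 cells treated for 72 h at 37 degrees C in phenol-red-free DMEM containing 10% FBS.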
Hits are given with their value; 0 = inactive; ? = inconclusive; - = no result given; ! = not active in a repeat; [ ] = remark or other dose. Calls come from the whole dose curve; as a rule, active = well fitted curve in the direction sought with a large enough effect; inconclusive = small, poorly fitted or top-dose-only effect, or another doubt; inactive = no such curve, though single readings can be large; an effect the other way counts as inactive or inconclusive.

SMILES	TDP1 cell CPT	HT1080 IDH1KD tx	KB-3-1 cytotox	DT40 TDP1 no CPT	HT1080NT lethal	KB-V1 cytotox
CN(C)S(=O)(=O)c1ccc(C(=O)NCCSc2c(-c3ccc(Br)cc3)[nH]c3ccccc23)cc1	4.1µM	-	0	2.3µM	-	0
Nc1c(Br)c(=O)[nH]c(=O)n1-c1ccc(F)cc1	0	0	0	23µM	0	0
Cc1ccc2[nH]cc(C(=O)NCc3cccs3)c(=O)c2c1	23µM	0[9.24 µM]	0	23µM	0	?
Cc1ccnc2c(Cl)cccc12	?	-	0	0	-	0
CCn1c(CC(=O)Nc2cccc(Cl)c2Cl)nnc1SCCOc1ccc(OC)cc1	0	0	0	0	0	20.6µM
COc1ccc(C(CNC(=O)c2ccc(S(=O)(=O)N(C)C)cc2)N2CCCC2)cc1 (stereo not drawn)	0	0	0	0	0	0
Cc1cccc(/C=C2\Sc3ccc(C(=O)N4CCC(C)CC4)cc3N(C)C2=O)c1	?	?	?	?	?	0
CCc1ccc(NC(=O)Cn2c(=O)n(Cc3nc(-c4ccccc4)no3)c(=O)c3cc4c(cc32)OCO4)cc1	0	-	0	0	-	0
Cc1ccc(-n2nc3c(N4CCC(C(=O)NC5CCC(C)CC5)CC4)nnc(C)c3c2C)cc1 (stereo not drawn)	15µM	-	0	21µM	-	0
COc1cccc(C2=NOC(C(=O)NCc3ccc(F)cc3)C2)c1 (stereo not drawn)	12µM	?	0	18µM	0	?
Cc1ccc(S(=O)(=O)c2cn(C)c3cc(N4CCCCCC4)c(F)cc3c2=O)cc1	?	-	0	16.4µM	-	0
CCOC(=O)N1CCc2c(sc(NCc3cccc(F)c3)c2C(=O)Nc2ccc(OC)cc2)C1	?	-	-	16µM	-	-
CC(C)c1ccc(-c2nn(-c3ccccc3)cc2C2C(C#N)=C(N)OC3=C2C(=O)CC(C)(C)C3)cc1 (stereo not drawn)	?	?	?	18.4µM	?	0
Cc1ccc(NC(=O)Cn2c(O)c(N=NS(=O)(=O)c3ccc(C)cc3)c3ccccc32)cc1	?	0	0	15µM	0	?
Cc1ccc(NC(=O)c2cc3c(-c4ccccc4)nn(-c4ccccc4)c3s2)cc1	-	-	0	-	-	?
Cc1cccc(C)c1NC(=O)CCC(=O)N1Cc2ccccc2Oc2ncccc21	0	-	0	0	-	0
CN(C(=O)COC(=O)Cn1cnc2ccccc21)C1CCCCC1	0	0	-	0	0	-
Cc1cccc(C(=O)NCCNC(=O)c2cccc(C)c2)c1	0	0	0	29µM	0	0
CCOC(=O)c1ccc(NC(=O)CC2C(=O)N(c3ccc(F)cc3)C(=O)N2Cc2cccnc2)cc1 (stereo not drawn)	18µM	-	-	15µM	-	-
O=C(CNC(=O)c1ccccc1F)NCCN1C(=O)S/C(=C\c2ccccc2Cl)C1=O	0	0	0	?	0	?
CC(C)(C)OC(=O)N1CCC(c2c(C(=O)NCCCN3CCc4ccccc4C3)cnn2-c2ccccc2)CC1	?	-	0	23µM	-	0
COc1ccc(CCNC(=O)c2cccc(S(=O)(=O)N3CCCCC3)c2)cc1	?	0	0	?	0	0
COc1ccc(C2=Nc3ccccc3N(C(=O)c3ccc4c(c3)OCO4)C2C(=O)NCc2ccccc2)cc1 (stereo not drawn)	?	?	4.61µM	?	0	?
Cc1ccc(-c2csc(NC(=O)c3ccc(-c4ccccc4)cc3)n2)o1	16.4µM	0	?	?	0	14.6µM
Cc1cc(C)c(OCC(=O)Nc2cccc(-c3nc4ncccc4o3)c2)c(Br)c1	?	-	0	?	-	?
SMILES	TDP1 cell CPT	HT1080 IDH1KD tx	KB-3-1 cytotox	DT40 TDP1 no CPT	HT1080NT lethal	KB-V1 cytotox
COc1ccc(OC)c(-c2cc(C(=O)NCc3cccs3)no2)c1	21µM	?	0	?	0	16µM
C[C@@H]1CN([C@@H](C)CO)C(=O)c2cc(Br)cnc2O[C@H]1CN(C)C(=O)c1ccncc1	0	0	0	0	0	0
COc1ccc(N2C(=O)CC(N3CCC(O)(c4ccc(Br)cc4)CC3)C2=O)cc1 (stereo not drawn)	18.4µM	0	0	?	0	0
c1ccc(CN2CCN(CCCNc3ccc4nnc(-c5ccccc5)n4n3)CC2)cc1	?	0	0	?	0	0
CCOCc1c(C(=O)OCC(=O)/C(C#N)=C(\C)N)oc2ccccc12	0	0	0	0	0	0
CC1CNCCN1S(=O)(=O)c1cccc2cnccc12 (stereo not drawn)	?	?	0	14.6µM!	?	?
C[C@H]1CN([C@@H](C)CO)C(=O)c2cc(Br)cnc2O[C@@H]1CN(C)C(=O)c1ccncc1	0	0	0	0	0	0
O=C(NCCCN1CCN(c2ccccc2F)CC1)c1nnc(Cc2ccc(Cl)cc2Cl)o1	20.6µM	-	-	14.6µM	-	-
CCN1/C(=C\C=C2\C(=O)N(C)C(=S)N2C)Sc2ccccc21	0	0	0	?	0	0
CCOC(=O)C1CCCN(S(=O)(=O)c2cc(OCC(=O)NC3CCCCC3)c(C)cc2Cl)C1 (stereo not drawn)	18µM	0	0	18µM	0	16µM
CCc1ccc(C(C)NC(=O)/C=C/c2ccc(Br)cc2)cc1 (stereo not drawn)	?	0	0	0	0	?
COc1ccc(Cl)cc1N(C)C(=O)Cc1noc2ccc(C)cc12	16µM	-	0	18µM	-	0
COc1cc(C(=O)N2CC(=O)Nc3ccc(C)cc3C2c2ccc(F)cc2)cc(OC)c1OC (stereo not drawn)	?	-	0	?	-	0
CC(=O)N1c2ccc(S(=O)(=O)N3CCC(C(=O)N4CC(C)CC(C)C4)CC3)cc2CC1C (stereo not drawn)	21µM	0	0	?	0	0
O=C(CCCN1C(=O)/C(=C\c2cccs2)SC1=S)Nc1ccc(C(=O)O)cc1	0	0	0	0	0	0
CN(C)c1ccc(NC(=O)c2cc3c(=O)n4ccccc4nc3n2C)cc1	?	0	0	15µM	0	?
CC1=CC2=NC(=O)/C(=C/c3cccs3)C(=N)N2O1	0	0	0	0	0	0
CSc1ccc(/C=C/c2nc3ccccc3n2S(=O)(=O)c2ccc(F)c(C)c2)cc1	18µM	-	-	21µM	-	-
Cc1cc2c(c(SCC(=O)NCCc3ccccc3)n1)C(=O)OC2	0	0	0	0	0	0
CC(C)CC1C(=O)N(Cc2cn(Cc3ccco3)nn2)CCS(=O)(=O)N1Cc1ccc(-c2ccc(F)cc2)cc1 (stereo not drawn)	?	?	?	16.4µM	?	?
COc1ccccc1N1CCN(S(=O)(=O)CC23CCC(CC2=O)C3(C)C)CC1 (stereo not drawn)	0	0	0	0	0	0
CN(C)S(=O)(=O)c1cc(NC(=O)COC(=O)CCSc2ccc(Cl)cc2)ccc1Cl	0	0	0	0	0	0
